Measurements: PubChem BioAssay (NCATS)
Where “and” joins values, the source holds several entries; their conditions need not be identical. Equal values may be shown once. Records with an inconclusive call do not appear. Calls of active or inactive are those of the source. Calls follow the shape of the full dose curve.

Assay: Primary qHTS to identify inhibitors of SARS-CoV-2 cell entry (AID 1645846); also: nearly all actives have a fitted effect of over 45% in size
Details: SARS-CoV-2 pseudovirus cell entry assay, luminescence; activity change, negative = inhibition: at 57.1 µM (top of the series) unless noted; series mostly up to 57.1 µM
Procedure, shortened: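 Data are normalized to wells receiving SARS-CoV-2-S pseudoparticles and those given bald particles. Entry signal was luciferase luminescence in stable hACE2 Expi293F cells, 48 hr post-infection, after 1 hr compound pretreatment.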

SMILES | activity change, negative = inhibition | outcome
CCCC(=O)OC[C@@H](OC(=O)CCC)[C@@H](OC(=O)CCC)[C@H](Cn1c2nc(=O)[nH]c(=O)c-2nc2cc(C)c(C)cc21)OC(=O)CCC | -16.8% | –
C[C@]12CC[C@@H]3c4ccc(O)cc4CC[C@H]3[C@@H]1C[C@@H](O)[C@@H]2O | -20% and -12.5% | –
c1ccc(CNCCNCc2ccccc2)cc1 | -30.1% | –
CC(=O)Nc1ccc(S(=O)(=O)Nc2ccc([N+](=O)[O-])cc2)cc1 | – | inactive
C[C@@H]1CCC[C@H](C)N1CCCC(O)(c1ccccc1)c1ccccn1 (stereo not given in full) | -1.1% | –
CC(=O)Oc1c(C)c(C)c2c(c1C)CC[C@@](C)(CCC[C@H](C)CCC[C@H](C)CCCC(C)C)O2 | – | inactive
O=C(O)c1ccc(OCCCOc2ccc(C(=O)O)cc2)cc1 | -2.21% | –
CCOC(=O)c1cccc(N)c1 | -8.06% | –
N[C@H](Cc1c[nH]c2ccccc12)C(=O)O | – | inactive
Cc1c(N(C)C)c(=O)n(-c2ccccc2)n1C | -10.1% | –
C[N+]1(CC2COC(c3ccccc3)(c3ccccc3)O2)CCCCC1 (stereo not given) | 1.26% [at 27.1 µM] | –
CCc1cccc2c3c([nH]c12)C(CC)(CC(=O)O)OCC3 (stereo not given) | – | inactive
CCOC(=O)n1ccn(C)c1=S | – | inactive
CC(C)C[C@@H](N)C(=O)O | 3.85% [at 27.1 µM] | –
C[C@]12CC[C@@H]3c4ccc(O)cc4CC[C@H]3[C@@H]1CCC2=O | – | inactive
C=C1C[C@H]2[C@@H]3C=C(C)C4=CC(=O)CC[C@]4(C)[C@H]3CC[C@]2(C)[C@@]1(OC(C)=O)C(C)=O | 2.39% | –
CCOc1ccc(NC(C)=O)cc1 | – | inactive
C/C=C/c1ccc(O)c(OC)c1 | -1.3% | –
CCOC(=O)c1cc(=O)c2c(OCC(COc3cccc4oc(C(=O)OCC)cc(=O)c34)OC(=O)[C@@H](N)CCCCN)cccc2o1 | – | inactive
CC1(C)O[C@@H]2C[C@H]3[C@@H]4C[C@H](F)C5=CC(=O)C=C[C@]5(C)[C@H]4[C@@H](O)C[C@]3(C)[C@]2(C(=O)CO)O1 | 12.8% and -23.3% | –
